Assay outcomes as filed in PubChem BioAssay.
Sampled rows, rich in hits. Any-hit rate of the full collection: about 28%.
hDAT+cocaine – changed human dopamine transporter uptake under cocaine IC80; B-score at 10 µM; LLC-PK1 hDAT cells, [14C]-dopamine uptake with cocaine IC80; actives deviate in either direction; 1.3% of 110,000 active; AID 449768;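 active = Z score or B-score, a plate-position-corrected score, falls beyond the plate's 99.7% confidence bounds, in either direction; inactive = both scores lie inside the 99.7% bounds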;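 also: scored against the spread of the other compound wells on the same plate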
CYP2C19 inh – inhibitors of human CYP2C19. P33261. 21% of 96,000 active. inhibition, % at 5 µM. AID 778. CYP2C19 Supersomes, luciferin-H EGE luminescence, 30 min;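 active = CYP2C19 inhibition above a set limit at 5 µM in the primary screen, cut at about 50% in these data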;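 also: plate controls were negative control wells for no effect and 2.5 mM tranylcypromine positive control for full effect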
CYP2C9 act – activators of human CYP2C9. 1.4% of 96,000 active. recombinant CYP2C9, luciferin-H conversion, luminescence; stronger effect = higher value; factor 1 = untreated enzyme, 0 = blocked. activation factor at 5 µM. P11712;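 active = activation factor of 2 or more for CYP2C9 at a 5 µM dose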;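 also: 0 = sulfaphenazole-blocked wells and 1 = vehicle-only wells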
Target sequence (P11712 whole entry, looked up): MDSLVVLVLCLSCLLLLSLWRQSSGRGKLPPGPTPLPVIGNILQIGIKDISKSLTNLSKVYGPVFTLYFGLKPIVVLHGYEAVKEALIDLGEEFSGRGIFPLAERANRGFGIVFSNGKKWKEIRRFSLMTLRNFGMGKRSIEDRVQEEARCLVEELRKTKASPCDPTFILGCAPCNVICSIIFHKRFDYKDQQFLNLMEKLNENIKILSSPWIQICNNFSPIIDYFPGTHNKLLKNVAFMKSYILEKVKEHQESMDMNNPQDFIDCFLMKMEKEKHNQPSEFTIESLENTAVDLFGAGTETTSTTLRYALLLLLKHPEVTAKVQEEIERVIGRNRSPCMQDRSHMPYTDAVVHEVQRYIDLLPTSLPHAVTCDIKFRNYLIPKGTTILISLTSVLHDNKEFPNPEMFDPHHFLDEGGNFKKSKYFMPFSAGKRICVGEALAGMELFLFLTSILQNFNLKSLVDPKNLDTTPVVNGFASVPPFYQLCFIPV
D1 allo mod – allosterically modulates the human D1 dopamine receptor; AID 641; B-score at 10 µM; HEK293 D1, CRE-luciferase, dopamine EC30 potentiation; actives deviate in either direction; 5.9% of 58,000 active; P21728;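 active = luminescence count or its row- and column-corrected plate score outside the 99.7% band of the plate's sample wells, on either side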
CYP2C19 activ – cytochrome P450 2C19 (human) activation. P33261. recombinant CYP2C19, luciferin-H EGE luminescence; stronger effect = higher value; 0 = fully inhibited enzyme, 1 = untreated enzyme. activation factor at 5 µM. 96,000 tested, under 10 active;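 active = activation factor of at least 2 at 5 µM in the primary screen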;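 also: 0 = wells with 2.5 mM tranylcypromine and 1 = vehicle-only wells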
CYP2C9 inh – human CYP2C9 inhibition; P11712; CYP2C9 Supersomes, luciferin-H conversion, luminescence; inhibition, % at 5 µM; 20% of 96,000 active; AID 777;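 active = blocking of liver enzyme CYP2C9 beyond about 50% at 5 µM, limit read from the data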
* marks the source's active call; other numbers are inactive results.

How did O=C(NC(Nc1ncccn1)C(=O)c1ccccc1)c1ccccc1 (stereo unspecified) do in these assays?
hDAT+cocaine: 0.41; CYP2C19 inh: 78*; CYP2C9 act: 0.2; D1 allo mod: -0.017; CYP2C19 activ: 0.2; CYP2C9 inh: 77*

How did On1onc2c3cc(-c4ccccc4)nc3ccc21 do in these assays?
CYP2C19 inh: 25; CYP2C9 act: 0.3; D1 allo mod: -0.033; CYP2C19 activ: 0.8; CYP2C9 inh: 65*

How did CCOc1ncccc1C(=O)NCc1ccc(OC)cc1 do in these assays?
hDAT+cocaine: 1.9; CYP2C19 inh: 52*; CYP2C9 act: 0.5; CYP2C19 activ: 0.5; CYP2C9 inh: 52*

What do the screens show for `COc1ccc(COc2cc(-c3cccc(OC)c3)nc3ccc(NC(=O)c4ccc(OC)cc4)cc23)cc1`?
hDAT+cocaine: -0.4

How did COc1ccc(CCNC(=O)C2CCCN(Cc3nc(-c4ccccc4C)oc3C)C2)cc1OC (stereo unspecified) do in these assays?
CYP2C19 inh: 26; CYP2C9 act: 0.7; D1 allo mod: 0.22; CYP2C19 activ: 0.7; CYP2C9 inh: 33

What do the screens show for `O=C(Nc1ccc(S(=O)(=O)Nc2nccs2)cc1)C1CCCCC1`?
hDAT+cocaine: 0.33; CYP2C19 inh: -16; CYP2C9 act: 1; CYP2C19 activ: 1.2; CYP2C9 inh: 1

Results for CN1/C(=C\C(=O)COC(=O)C2COc3ccccc3O2)C(C)(C)c2ccccc21 (stereo unspecified) ?
hDAT+cocaine: -0.67; CYP2C19 inh: -1; CYP2C9 act: 1; D1 allo mod: 1.3; CYP2C19 activ: 1; CYP2C9 inh: 3

How did CCOC(=O)C1CCN(S(=O)(=O)c2c(C)n[nH]c2C)CC1 do in these assays?
hDAT+cocaine: -0.079; CYP2C19 inh: 88*; CYP2C9 act: 0.1; D1 allo mod: -0.44; CYP2C19 activ: 0.1; CYP2C9 inh: 90*

How did COc1ccc2[nH]c3ccccc3c2c1 do in these assays?
CYP2C19 inh: 55*; CYP2C9 act: 1; D1 allo mod: 0.72; CYP2C19 activ: 0.5; CYP2C9 inh: 3

How did Cc1nc(SCC(=O)N2CCN(c3ccccc3)CC2)c2c(=O)n(C)c(=O)n(C)c2n1 do in these assays?
D1 allo mod: 1.5

Results for O=C(CCN1C(=O)COc2ccccc21)NCc1cccs1 ?
hDAT+cocaine: 1.2; CYP2C19 inh: 84*; CYP2C9 act: 1.1; D1 allo mod: 1.2; CYP2C19 activ: 0.2; CYP2C9 inh: -10

Results for Cc1ccc(CN2CCNC(=O)C2CC(=O)O)o1 (stereo unspecified) ?
hDAT+cocaine: 0.67; CYP2C19 inh: -9; CYP2C9 act: 1.1; D1 allo mod: 0.94; CYP2C19 activ: 1.1; CYP2C9 inh: -11

What do the screens show for `CCC(CC)c1nnc(NC(=O)CN2C(=O)C3C4C=CC(C4)C3C2=O)s1` (stereo unspecified)?
hDAT+cocaine: 2.3; CYP2C19 inh: 4; CYP2C9 act: 0.6; CYP2C19 activ: 1; CYP2C9 inh: 41

How did CCOc1cccc(=O)c2c(C)n(C)c(C)c12 do in these assays?
hDAT+cocaine: 1.5; CYP2C19 inh: 52*; CYP2C9 act: 0.5; D1 allo mod: -0.51; CYP2C19 activ: 0.5; CYP2C9 inh: 49

How did CCCS(=O)(=O)N1CCCC(C(=O)NCCN2CCC(Cc3ccccc3)CC2)C1 (stereo unspecified) do in these assays?
hDAT+cocaine: -0.22; CYP2C19 inh: 24; CYP2C9 act: 0.4; D1 allo mod: -0.2; CYP2C19 activ: 0.8; CYP2C9 inh: 65*

What do the screens show for `CC(C)c1nc(N2CCOCC2)c(C#N)c2c1CCC2`?
hDAT+cocaine: -0.31; CYP2C19 inh: 16; CYP2C9 act: 0.8; D1 allo mod: 0.014; CYP2C19 activ: 0.8; CYP2C9 inh: 22

Results for CCOC(=O)CNC(=O)CSc1ncnc2c1cnn2-c1ccc(OC)cc1 ?
hDAT+cocaine: 0.19; CYP2C19 inh: 13; CYP2C9 act: 0.8; D1 allo mod: -2.8*; CYP2C19 activ: 0.9; CYP2C9 inh: 17

What do the screens show for `Cc1cccc(OC(=O)c2ccc3nccnc3c2)c1`?
hDAT+cocaine: 0.84; CYP2C19 inh: 7; CYP2C9 act: 0.5; CYP2C19 activ: 0.9; CYP2C9 inh: 54*

Results for CC1=C(C(=O)OC(C)C)C(c2ccco2)NC(=O)N1 (stereo unspecified) ?
hDAT+cocaine: 0.83; CYP2C19 inh: -11; CYP2C9 act: 1.2; CYP2C19 activ: 1.1; CYP2C9 inh: -17

Results for O=c1[nH]c(N2CCCCC2)nc2c1CCCC2 ?
hDAT+cocaine: 0.39; CYP2C19 inh: -5; CYP2C9 act: 1; D1 allo mod: 0.067; CYP2C19 activ: 1; CYP2C9 inh: -4

How did CCCNC(=O)c1ccccc1NC(=O)Nc1ccccc1C do in these assays?
hDAT+cocaine: -0.0042; CYP2C19 inh: 51*; CYP2C9 act: 0.8; CYP2C19 activ: 0.5; CYP2C9 inh: 24

Results for COC(=O)COn1c(-n2nc(C)cc2C)nc2ccccc2c1=O ?
hDAT+cocaine: -0.045; CYP2C19 inh: -2; CYP2C9 act: 0.8; CYP2C19 activ: 1; CYP2C9 inh: 22

How did O=S1(=O)[C@H]2C[C@@H]3CC[C@]2(CN1Cc1cccc(F)c1)O3 do in these assays?
hDAT+cocaine: -1.2

Results for COCCNC(=O)Cn1nc(C(F)(F)F)c(Cl)c1C ?
CYP2C19 inh: 40; CYP2C9 act: 0.8; D1 allo mod: -0.14; CYP2C19 activ: 0.6; CYP2C9 inh: 19

Results for CCCCC(=O)NC(Nc1ccc(C)cn1)(C(=O)OCC)C(F)(F)F (stereo unspecified) ?
hDAT+cocaine: -0.13; CYP2C19 inh: 66*; CYP2C9 act: 0.8; D1 allo mod: 1.7; CYP2C19 activ: 0.3; CYP2C9 inh: 18

What do the screens show for `CCn1cc(/C=N/N=C2\CCC3C4CCc5cc(O)ccc5C4CC[C@]23C)c(C)n1` (stereo partly specified)?
hDAT+cocaine: 0.52; CYP2C19 inh: 38; CYP2C9 act: 0.3; CYP2C19 activ: 0.6; CYP2C9 inh: 68*

How did COC(=O)CCCCCC(CCC(=O)OC)NC(C)=O (stereo unspecified) do in these assays?
hDAT+cocaine: -0.88; CYP2C19 inh: -1; CYP2C9 act: 0.9; D1 allo mod: -0.056; CYP2C19 activ: 1; CYP2C9 inh: 6

What do the screens show for `O=C(CN1CCOCC1)Nc1ncccn1`?
hDAT+cocaine: 0.56; CYP2C19 inh: 9; CYP2C9 act: 1.1; D1 allo mod: -0.24; CYP2C19 activ: 0.9; CYP2C9 inh: -8

How did Cc1cc(C)nc(NC(=O)c2c(-c3c(Cl)cccc3Cl)noc2C)n1 do in these assays?
hDAT+cocaine: -2.9*; CYP2C19 inh: 0; CYP2C9 act: 0.8; D1 allo mod: -0.11; CYP2C19 activ: 1; CYP2C9 inh: 15
